ssDAF-12 act = S. stercoralis DAF-12 activation, primary screen; HEK293 ssDAF-12/GRIP1 lit1-tk-luc reporter, luminescence; % of 3 µM dafachronic acid response; activation, % at 6.8 µM; hit rate 1% among 370,000;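 active = activation above the mean over all tested compounds plus 3 SD, cut at about 0.9% in these data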
hgDAF-12 ag = hgDAF-12 agonism, primary luciferase screen. HEK293 GAL4-hgDAF12 UAS-luciferase reporter, agonist luminescence; normalized to butyrate control. activation, % at 6.8 µM. hit rate 1.8% among 370,000;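 active = activation above a cutoff set at the mean of all screened compounds plus 3 SD, cut at about 10% in these data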
DAX1 inh-1 = blocks DAX1 repression of SF-1 activated StAR promoter | hit rate 1.1% among 370,000 | inhibition, % at 6.8 µM | HEK293T StAR-luciferase reporter, SF-1/DAX-1 repression relief;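 active = inhibition above the mean over all tested compounds plus 3 SD, cut at about 3.6% in these data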;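 also: higher inhibition means more luminescence from relief of DAX-1 repression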
DAX1 inh-2 = NR0B1 (DAX1) inhibition; P51843; HEK293 Gal4-DAX1 luciferase reporter, luminescence; inhibition, % at 6.75 µM; hit rate 0.99% among 340,000; AID 504766;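 active = inhibition above the mean over all tested compounds plus 3 SD, cut at about 4.2% in these data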;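 also: inhibition shows as a rise in luminescence from relieved DAX1 repression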
Target sequence (P51843 207-470 limits assumed): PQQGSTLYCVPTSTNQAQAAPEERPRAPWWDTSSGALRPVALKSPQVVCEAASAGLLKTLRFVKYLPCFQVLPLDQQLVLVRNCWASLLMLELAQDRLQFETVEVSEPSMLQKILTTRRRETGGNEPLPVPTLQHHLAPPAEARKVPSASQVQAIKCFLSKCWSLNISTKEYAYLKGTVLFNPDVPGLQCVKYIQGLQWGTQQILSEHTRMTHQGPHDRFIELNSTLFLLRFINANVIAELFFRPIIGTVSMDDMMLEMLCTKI
SMARCA2 act = SMARCA2 function activation, primary screen | MG213 cells, MMTV-luciferase reporter, dexamethasone, overnight | activation, % at 9.1 µM | hit rate 1% among 370,000; in the data active = activation above about 7.8%
hcDAF-12 act = H. contortus DAF-12 activation, primary screen | HEK293 hcDAF-12 lit1-tk-luc reporter, luminescence; 0% DMSO, 100% Δ7-dafachronic acid | activation, % at 6.8 µM | hit rate 1.4% among 370,000;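 active = activation above the mean of all tested compounds plus 3 SD, cut at about 5.5% in these data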
Hits are given with their value. Rows were chosen to be rich in hits. Some 4.8% of all compounds tested hit in one or more screens of this group.

For CCc1ccc(N2C(=O)CC(Cn3nc(C)cc3C)C2=O)cc1 (stereo not drawn) the results were ssDAF-12 act inactive, hgDAF-12 ag inactive, DAX1 inh-1 inactive, DAX1 inh-2 5.1, SMARCA2 act inactive and hcDAF-12 act inactive.
Screening Cn1cnnc1SCC(=O)NCc1ccccc1 returned ssDAF-12 act inactive, hgDAF-12 ag 12, DAX1 inh-1 inactive, DAX1 inh-2 inactive, SMARCA2 act inactive and hcDAF-12 act inactive.
CC(C)[C@H](NC(=O)C1CCCC1)C(=O)N1CCC[C@H]1C(=O)NCc1ccccc1 was read as ssDAF-12 act inactive, hgDAF-12 ag inactive, DAX1 inh-1 inactive, SMARCA2 act inactive and hcDAF-12 act inactive.
O=C(COc1ccc(Cl)cc1)Nc1ccc(C(=O)O)cc1NC(=O)COc1ccc(Cl)cc1 was read as ssDAF-12 act inactive, hgDAF-12 ag inactive, DAX1 inh-1 inactive, DAX1 inh-2 inactive, SMARCA2 act inactive and hcDAF-12 act inactive.
`O=C(CN(c1ccc(F)cc1)S(=O)(=O)c1ccccc1)NC1CC2CCC1C2` (stereo not drawn) gave ssDAF-12 act inactive, hgDAF-12 ag inactive, DAX1 inh-1 inactive, DAX1 inh-2 inactive, SMARCA2 act inactive and hcDAF-12 act inactive.
For CCOC(=O)CSC1=C(C#N)C(c2ccccc2OCC)C(C#N)C(=O)N1 (stereo not drawn) the results were ssDAF-12 act inactive, hgDAF-12 ag inactive, DAX1 inh-1 inactive, DAX1 inh-2 4.2, SMARCA2 act inactive and hcDAF-12 act inactive.
For O=C(CSc1nnc(Cc2ccsc2)o1)c1ccccc1 the results were ssDAF-12 act inactive, hgDAF-12 ag inactive, DAX1 inh-1 inactive, SMARCA2 act 7.8 and hcDAF-12 act inactive.
N#C/C(=N\Nc1ccc(Br)cc1)C(=N)N1CCOCC1 was read as ssDAF-12 act inactive, hgDAF-12 ag inactive, DAX1 inh-1 inactive, DAX1 inh-2 inactive, SMARCA2 act inactive and hcDAF-12 act inactive.
CN(C)c1ccc(/C=N/NC(=O)CN2CCCCC2)cc1Br was read as ssDAF-12 act 1.3, hgDAF-12 ag inactive, DAX1 inh-1 inactive, DAX1 inh-2 inactive, SMARCA2 act inactive and hcDAF-12 act inactive.
For CCOC(=O)c1[nH]c2ccc(Br)cc2c1NC(=O)CCN1CCC(C)CC1 the results were ssDAF-12 act inactive, hgDAF-12 ag inactive, DAX1 inh-1 inactive, DAX1 inh-2 inactive, SMARCA2 act inactive and hcDAF-12 act inactive.
C/C(CC(=O)Nc1ccc(Br)cc1)=N\NC(=O)c1cccc(O)c1 was read as ssDAF-12 act inactive, hgDAF-12 ag inactive, DAX1 inh-1 inactive, DAX1 inh-2 5.7, SMARCA2 act inactive and hcDAF-12 act inactive.
For CSc1ccc(CN(C)C(=O)C2CCN(C(=O)Nc3ccccc3)CC2)cc1 the results were ssDAF-12 act inactive, hgDAF-12 ag inactive, DAX1 inh-1 inactive, DAX1 inh-2 inactive, SMARCA2 act inactive and hcDAF-12 act inactive.
CCOC(=O)c1[nH]c2ccccc2c1NC(=O)Nc1ccc(OC)cc1 was read as ssDAF-12 act 0.9, hgDAF-12 ag inactive, DAX1 inh-1 inactive, DAX1 inh-2 inactive, SMARCA2 act inactive and hcDAF-12 act inactive.
Screening CCC(=O)Nc1ccc2oc(-c3cccnc3)nc2c1 returned ssDAF-12 act inactive, hgDAF-12 ag inactive, DAX1 inh-1 inactive, DAX1 inh-2 inactive, SMARCA2 act inactive and hcDAF-12 act inactive.
Screening COC(=O)[C@]12C[C@H](CC(=O)N3CCCCC3)C(=O)N(Cc3ccco3)C1=C[C@H](C(C)C)O[C@@H]2C1CC1 returned ssDAF-12 act inactive, hgDAF-12 ag inactive, DAX1 inh-1 inactive, SMARCA2 act inactive and hcDAF-12 act inactive.
Screening O=C(/C=C/c1ccccc1)NCC1(c2ccccc2)CCOCC1 returned ssDAF-12 act inactive, hgDAF-12 ag inactive, DAX1 inh-1 inactive, DAX1 inh-2 5.0, SMARCA2 act inactive and hcDAF-12 act inactive.
`O=C(OCC(=O)N1CCC(Cc2ccccc2)CC1)c1cc(Cl)ccc1O` gave ssDAF-12 act inactive, hgDAF-12 ag inactive, DAX1 inh-1 3.9, DAX1 inh-2 inactive, SMARCA2 act inactive and hcDAF-12 act inactive.
O=C(N/N=C/c1ccncc1)NC1CCCCC1 was read as ssDAF-12 act inactive, hgDAF-12 ag inactive, DAX1 inh-1 inactive, DAX1 inh-2 5.9, SMARCA2 act inactive and hcDAF-12 act inactive.
For CC(C)Oc1ccc(-c2csc(N3CCC(C(N)=O)CC3)n2)cc1 the results were ssDAF-12 act inactive, hgDAF-12 ag 11 and hcDAF-12 act inactive.
Screening NNC(=O)c1cccc(COc2cccc(Br)c2)c1 returned ssDAF-12 act inactive, hgDAF-12 ag inactive, DAX1 inh-1 inactive, DAX1 inh-2 inactive, SMARCA2 act inactive and hcDAF-12 act inactive.
COc1cc(N=Nc2ccc3ccccc3c2)ccc1O was read as ssDAF-12 act 1.7, hgDAF-12 ag inactive, DAX1 inh-1 inactive, DAX1 inh-2 8.1, SMARCA2 act inactive and hcDAF-12 act inactive.
Screening CCc1nc2ccc(C(=O)NCc3cccs3)cn2c1N(CC)CCOC returned ssDAF-12 act inactive, hgDAF-12 ag inactive, DAX1 inh-1 inactive, SMARCA2 act inactive and hcDAF-12 act inactive.
Screening C/C(=N/N=C1/NC(=O)CC(C(=O)O)S1)c1ccccc1 (stereo not drawn) returned ssDAF-12 act inactive, hgDAF-12 ag inactive, DAX1 inh-1 inactive, DAX1 inh-2 inactive, SMARCA2 act inactive and hcDAF-12 act inactive.
For O=C(O)c1ccc(-n2c(-c3cc(-c4ccco4)[nH]n3)n[nH]c2=S)cc1 the results were ssDAF-12 act inactive, hgDAF-12 ag inactive, DAX1 inh-1 inactive, DAX1 inh-2 inactive, SMARCA2 act inactive and hcDAF-12 act inactive.
Screening COCc1cc(OC)nc(-c2csc(C)n2)n1 returned ssDAF-12 act inactive, hgDAF-12 ag inactive, DAX1 inh-1 inactive, DAX1 inh-2 6.4, SMARCA2 act inactive and hcDAF-12 act inactive.
For O=C(CSc1nnc2c3ccccc3c3ccccc3c2n1)Nc1ccccc1F the results were ssDAF-12 act inactive, hgDAF-12 ag inactive, DAX1 inh-1 inactive, DAX1 inh-2 inactive, SMARCA2 act inactive and hcDAF-12 act 5.8.
COc1ccc(OCCCC(=O)N2CCN(S(=O)(=O)c3cccc(F)c3)CC2)cc1 was read as ssDAF-12 act inactive, hgDAF-12 ag inactive, DAX1 inh-1 inactive, DAX1 inh-2 inactive, SMARCA2 act inactive and hcDAF-12 act inactive.
Screening COc1ccccc1CNS(=O)(=O)c1cccs1 returned ssDAF-12 act inactive, hgDAF-12 ag inactive, DAX1 inh-1 inactive, DAX1 inh-2 5.8, SMARCA2 act inactive and hcDAF-12 act inactive.
`COc1cccc(N2CCN(CC(=O)Nc3nc4c(s3)CC(C)CC4)CC2)c1` (stereo not drawn) gave ssDAF-12 act inactive, hgDAF-12 ag inactive, DAX1 inh-1 inactive, DAX1 inh-2 inactive, SMARCA2 act inactive and hcDAF-12 act inactive.
